Measurements reported in the supplement of paper PMC12669797.
Values joined by “and” are separate entries in the source; they are usually repeats but may differ in a detail not shown here. Equal entries are not always repeated.

Assays:
ES2 = assay: cell viability relative to DMSO control (MTS) (fraction of DMSO control); higher = more viable cells / less growth inhibition; conditions: 10 µM; 48 h
Method in brief: (§1)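 TOV-21G and ES2 clear cell carcinoma cells were plated in 96-well plates at 5000 cells per well, grown for 24 h, and then exposed to a 367-compound […] library at a final concentration of 10 µM, with vehicle alone in control wells. An MTS assay (CellTiter 96 AQueous One Solution) was read 48 h later according to the manufacturer's protocol. Viability is reported as a fraction of the vehicle control.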

TOV-21G = assay: as above; conditions: 10 µM; 48 h
Method in brief: as §1

| Structure (SMILES) | cell viability (ES2) | cell viability (TOV-21G) |
| --- | --- | --- |
| CC(/C=C/C(=O)NO)=C\[C@@H](C)C(=O)c1ccc(N(C)C)cc1 [Trichostatin A] | 0.343 | 0.355 |
| O=C(Cc1ccccc1)Nc1c2c(nc3ccccc13)N(Cc1ccccc1)CC2 | 0.96 | 0.839 |
| NC(=O)c1ccc(-c2nc(-c3ccccn3)c(-c3ccc4c(c3)OCO4)[nH]2)cc1 | 1.08 and 1.11 | 0.993 and 1.03 |
| COc1ccc(C2=N[C@@H](c3ccc(Cl)cc3)[C@@H](c3ccc(Cl)cc3)N2C(=O)N2CCNC(=O)C2)c(OC(C)C)c1 [Nutlin-3] | 0.825 | 0.413 |
| CC(C)C[C@H](NC(=O)[C@H](Cc1ccccc1)NC(=O)c1cnccn1)B(O)O [bortezomib] | 0.302 | 0.432 |
| CC(C)c1ccc2c(c1)c(SC(C)(C)C)c(CC(C)(C)C(=O)O)n2Cc1ccc(Cl)cc1 | 1.06 | 0.959 |
| CN(C)CC(=O)Nc1ccc2[nH]c(=O)c3ccccc3c2c1 | 0.788 | 0.882 |
| C[C@@H]1C[C@H]2O[C@@H]2/C=C\C=C\C(=O)Cc2c(Cl)c(O)cc(O)c2C(=O)O1 [radicicol] | 0.409 | 0.342 |
| COc1ccc(Cl)cc1C(=O)NCCc1ccc(S(=O)(=O)NC(=O)NC2CCCCC2)cc1 [Glibenclamide] | 0.829 | 0.958 |
| COc1ccc([C@@H]2Sc3ccccc3N(CCN(C)C)C(=O)[C@@H]2OC(C)=O)cc1 [Diltiazem] | 0.858 | 1.04 |
| CO[C@@H]1[C@H](OC(=O)/C=C/C=C/C=C/C=C/C(=O)O)CC[C@]2(CO2)[C@H]1[C@@]1(C)O[C@@H]1CC=C(C)C [Fumagillin] | 0.91 | 0.991 |
